From PubChem
MOR-DOR ag-1: OPRM1-OPRD1 heterodimerization agonism | P35372+P41143 | cells, luminescence | activation, % at 9.3 µM | 340,000 compounds, 0.3% hits | AID 504326
HTR2A ag: mouse HTR2A agonism via beta-arrestin recruitment; P35363; CHO-K1 mHTR2A beta-arrestin complementation, luminescence; percent of 30 µM serotonin response; activation, % at 7.6 µM; 360,000 compounds, 0.66% hits;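 active means activation above a run cutoff, the mean activation of all tested compounds plus 3 SD, cut at about 14% in these data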
Target sequence (P35363 whole entry, looked up): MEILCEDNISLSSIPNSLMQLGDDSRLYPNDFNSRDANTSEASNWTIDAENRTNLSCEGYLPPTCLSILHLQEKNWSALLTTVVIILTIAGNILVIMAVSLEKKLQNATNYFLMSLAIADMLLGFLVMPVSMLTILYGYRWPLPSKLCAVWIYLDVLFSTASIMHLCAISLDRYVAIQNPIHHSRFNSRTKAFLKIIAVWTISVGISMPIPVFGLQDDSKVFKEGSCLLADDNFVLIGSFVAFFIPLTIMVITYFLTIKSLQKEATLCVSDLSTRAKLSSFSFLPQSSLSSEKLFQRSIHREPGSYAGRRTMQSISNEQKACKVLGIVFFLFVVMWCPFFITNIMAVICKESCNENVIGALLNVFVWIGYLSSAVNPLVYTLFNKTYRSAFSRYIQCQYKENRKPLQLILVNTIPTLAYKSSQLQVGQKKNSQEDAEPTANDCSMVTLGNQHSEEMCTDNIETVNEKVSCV
sPLA2-III inh: Blocks human group III sPLA2 activity; Q9NZ20; QFRET BODIPY PC-A2 liposome hydrolysis, fluorescence; inhibition, % at 12.2 µM; 370,000 compounds, 0.56% hits;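 active means inhibition above mean plus 3 SD of compounds lying within the high and low control bounds, cut at about 19% in these data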
MOR-DOR inv ag: inverse agonists of human mu-delta opioid receptor heterodimerization. 340,000 compounds, 0.21% hits. inhibition, % at 9.3 µM. cell-based MOR-DOR heterodimer luminescence, inverse agonism. P35372+P41143; in the data active means inhibition above about 22%, passing the limit was not always enough
HTR5A ag: HTR5A agonism, opioid heterodimer counter-screen. HTR5A agonist assay, luminescence, cell-based. P47898. AID 504692. activation, % at 9.3 µM. 340,000 compounds, 0.61% hits; in the data active means activation mostly above about 9.5%, no sharp cut-off; inactive means mostly below about 7.6%
HTR5A inv ag: inverse agonist of human HTR5A in OPRM1-OPRD1 counter-screen | P47898 | HTR5A cell line, luminescence, inverse agonism | inhibition, % at 9.3 µM | 340,000 compounds, 0.083% hits; in the data active means inhibition mostly above about 23%, no sharp cut-off; inactive means mostly below about 18%
MOR-DOR ag-2: opioid heterodimer agonism, HTR5A counter-screen; shares compounds with HTR5A ag; U2OS counter-screen cells, complementation luminescence, 3 h; activation, % at 9.3 µM; 800 compounds, 13% hits
HTR5A ag confirm: confirmation of human HTR5A agonists; shares compounds with HTR5A ag; HTR5A agonist cell assay, luminescence; activation, % at 9.3 µM; 800 compounds, 17% hits; AID 504915; in the data active means activation above about 17%
Each line names hits and unclear results; the compound was inactive in the other large screens (follow-up assays come after a bar, where shown). Only some compounds are listed: those with a hit (about 2.2% of all), similar ones and a draw of the others. Unless noted, no stated cut-off is given here; in the data, active means activation above about 18%; inactive means the rest.

COc1ccccc1NC(=O)CN1CCN(c2ccccc2)CC1	HTR5A ag 15 | MOR-DOR ag-2 inactive | HTR5A ag confirm inactive
O=C(Nc1nc(-c2cccs2)cs1)c1ccc(S(=O)(=O)N2CCCCC2)cc1	HTR5A ag 19 | MOR-DOR ag-2 inactive | HTR5A ag confirm inactive
Cc1cccc(Cn2cc(COC(=O)NCCc3ccccc3)nn2)c1	none (no result: MOR-DOR ag-1, HTR2A ag, MOR-DOR inv ag, HTR5A ag, HTR5A inv ag)
O=C(Oc1c(Cl)cc(Cl)c2cccnc12)c1cccs1	HTR5A ag 17 | MOR-DOR ag-2 inactive | HTR5A ag confirm inactive
COc1cc(-n2c(C)nc3cc(C(=O)N4CCN(C(C)=O)CC4)ccc32)cc(OC)c1OC	none (no result: MOR-DOR ag-1, HTR2A ag, MOR-DOR inv ag, HTR5A ag, HTR5A inv ag)
COc1ccc(C(=O)CCC(=O)NCCc2c[nH]c3ccccc23)cc1	HTR5A ag 44 | MOR-DOR ag-2 inactive | HTR5A ag confirm 42
COCCCNC(=O)C[C@@H]1C(=O)N(CCc2ccc(Cl)cc2)C2=CCCCC[C@]21C(=O)OC	none (no result: MOR-DOR ag-1, HTR2A ag, MOR-DOR inv ag, HTR5A ag, HTR5A inv ag)
Cc1cc(NC(=O)c2cc(-c3ccncc3)nc3c(C)cccc23)no1	none
COc1cccc(NC(=O)Nc2nc3ncccn3c2-c2ccc(C)cc2)c1	none (no result: MOR-DOR ag-1, HTR2A ag, MOR-DOR inv ag, HTR5A ag, HTR5A inv ag)
O=C(N/N=C/c1ccco1)c1ccc(NC(=O)c2ccccc2Cl)cc1	none
COc1ccc(C(=O)N2CCN(CCc3ccccc3)CC2)cc1[N+](=O)[O-]	HTR5A ag 19 | MOR-DOR ag-2 inactive | HTR5A ag confirm inactive
Cc1ccccc1/C=N/Nc1ncnc2nc[nH]c12	HTR5A ag 14 | MOR-DOR ag-2 28 | HTR5A ag confirm inactive
O=C(Oc1c(Cl)cc(Cl)c2cccnc12)c1ccco1	HTR5A ag 26 | MOR-DOR ag-2 inactive | HTR5A ag confirm inactive
Cn1cc(C(=O)NCC2COc3ccccc3O2)c(=O)c2cc(S(=O)(=O)N3CCCCC3)ccc21 (stereo unspecified)	HTR5A ag 49 | MOR-DOR ag-2 inactive | HTR5A ag confirm inactive
COc1ccc(C(=O)N/C(=C\c2cccc3ccccc23)C(=O)NCCc2c[nH]c3ccccc23)cc1OC	HTR5A ag 19 | MOR-DOR ag-2 inactive | HTR5A ag confirm inactive
CSc1cccc(NC(=O)N2CCc3ccc(NC(=O)c4ccccn4)cc3C2)c1	HTR5A ag 16 | MOR-DOR ag-2 inactive | HTR5A ag confirm inactive
COc1ccccc1N=Nc1nc(-c2ccccc2)c(-c2ccccc2)[nH]1	none
C=CCN(CC#CC(=C)C)CC1CC1	none (no result: MOR-DOR ag-1, HTR2A ag, MOR-DOR inv ag, HTR5A ag, HTR5A inv ag)
CCSc1n[nH]c(=O)n1C	none (no result: MOR-DOR ag-1, HTR2A ag, MOR-DOR inv ag, HTR5A ag, HTR5A inv ag)
COC(=O)[C@]1(CNC(=O)c2cc(F)ccc2F)CC(=O)N(C)[C@@H]1c1ccccc1	none (no result: MOR-DOR ag-1, HTR2A ag, MOR-DOR inv ag, HTR5A ag, HTR5A inv ag)
Cc1ccc(NC(=O)Nc2sc(=S)n(C)c2C)cc1	none (no result: sPLA2-III inh)
CCOc1ccc(C2=CS/C(=C(\C#N)c3nnc4n3CCCCC4)N2CC)cc1	HTR5A ag 15 | MOR-DOR ag-2 inactive | HTR5A ag confirm inactive
CC1Cc2ccccc2N1C(=O)COC(=O)c1n[nH]c(=O)c2ccccc12 (stereo unspecified)	HTR5A ag 40 | MOR-DOR ag-2 inactive | HTR5A ag confirm inactive
CC1Cc2ccccc2N1C(=O)Cn1nc(C(=O)O)c2ccccc2c1=O (stereo unspecified)	HTR5A ag 63 | MOR-DOR ag-2 inactive | HTR5A ag confirm inactive
COC(=O)C1CCC(CNC(=O)C(Cc2ccc3c(c2)OCO3)NC(C)=O)CC1 (stereo unspecified)	none (no result: MOR-DOR ag-1, HTR2A ag, MOR-DOR inv ag, HTR5A ag, HTR5A inv ag)
COC(=O)C(C[N+](=O)[O-])C1=C(O)CC(C)(C)CC1=O (stereo unspecified)	none (no result: MOR-DOR ag-1, HTR2A ag, MOR-DOR inv ag, HTR5A ag, HTR5A inv ag)
CCOc1cc(CNCC2CCCN2CC)cc(Cl)c1OC (stereo unspecified)	HTR5A ag 19 | MOR-DOR ag-2 inactive | HTR5A ag confirm inactive
O=C(C1=COCCO1)N1CCN(c2nc3ccc([N+](=O)[O-])cc3s2)CC1	HTR5A ag 16 | MOR-DOR ag-2 83 | HTR5A ag confirm inactive
O=C(CSc1nnc(-c2cccnc2)n1Cc1ccco1)Nc1ccc(Cl)c(Cl)c1	none (no result: MOR-DOR ag-1, HTR2A ag, MOR-DOR inv ag, HTR5A ag, HTR5A inv ag)
CCOC(=O)c1sc(NNC(=O)c2ccc(F)cc2)nc1C	HTR5A ag 16 | MOR-DOR ag-2 inactive | HTR5A ag confirm inactive
C=CCn1c(SCC(=O)Nc2sccc2C(N)=O)nc2sc(C)c(C)c2c1=O	HTR5A ag 18 | MOR-DOR ag-2 inactive | HTR5A ag confirm inactive
